Drawing on PubChem BioAssay (Tox21), this text covers outcome and Potency for 13 compounds.

The nature of experiment [1]: qHTS assay for small molecules that induce genotoxicity in human embryonic kidney cells expressing luciferase-tagged ATAD5 (AID 651632). Also: nearly all actives have a fitted effect of over 15% in size. The note with it: HEK293T ATAD5-luciferase induction, 16 h; series mostly up to 83.3 µM. In short, it runs like this:
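Luminescence read-out: after 16 hr compound exposure at 37C, ATAD5-luciferase HEK293T cells received Amplite, 30 min RT, then CCD imaging. A rise in signal marks genotoxic stress.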
(In general: In qHTS, concentration-response curves come from the screen itself.)

Experiment [2] is described as follows: qHTS assay for small molecule agonists of the p53 signaling pathway - cell viability (AID 651633; calls by dose curve;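 also: p53RE-bla HCT reporter cells with a stable beta-lactamase p53 reporter; nearly all actives have a fitted effect of over 30% in size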). To be noted: p53RE-bla HCT-116 viability, ATP luminescence, 16 h; series mostly up to 83.3 µM. In short, it runs like this:
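p53RE-bla cells, seeded at 4,000 per well and rested 5 h at 37 C/5% CO2, received compounds in DMSO for 16 h at 37 C. CellTiter-Glo was then added, and luminescence was read after 30 min at room temperature to gauge cytotoxicity.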

Experiment [3] in a line: qHTS assay for small molecules that induce genotoxicity in human embryonic kidney cells expressing luciferase-tagged ATAD5 - cell viability (AID 651634; calls by dose curve; also: nearly all actives have a fitted effect of over 25% in size; also: potency is read from the fitted curve at half-maximal effect). To be noted: HEK293T ATAD5-luc cells viability, CellTiter-Fluor, 15.5 h; series mostly up to 83.3 µM. The gist of the method:
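HEK293T ATAD5-luc cells, 2,000/well; compound 15.5 hr, 37C/5% CO2; CellTiter-Fluor 30 min, 37C; fluorescence read.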

Experiment [4] is described as follows: qHTS assay for small molecule disruptors of the mitochondrial membrane potential - cell viability (AID 720634; calls by dose curve; also: nearly all actives have a fitted effect of over 20% in size; also: potency is read from the fitted curve at half-maximal effect). The note with it: HepG2 viability, ATP luminescence (CellTiter-Glo), 1 h; series mostly up to 83.2 µM. The gist of the method: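 Luminescence from CellTiter-Glo (ATP content) gave viability in HepG2 cells, read in the same wells as the MMP dye assay after 1 hr compound exposure at 37 C.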

Experiment [5] can be described thus: qHTS assay to test for compound auto fluorescence at 590 nm (red) in HepG2 cells (AID 720674). To be noted: HepG2 autofluorescence, red 540/590 nm, 1 h; series mostly up to 91.3 µM. The gist of the method:
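Intrinsic compound fluorescence in the red window (Ex/Em 540/590 nm) is measured in attached HepG2 cells exposed for 1 hr, DMSO vehicle as baseline, benchmarked to Rose Bengal sodium.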

The nature of experiment [6]: qHTS assay to test for compound auto fluorescence at 535 nm (green) in HepG2 cells (AID 720675). To be noted: green autofluorescence 485/535 nm, 1 h; series mostly up to 91.3 µM.
Experiment [7] can be described thus: qHTS assay to test for compound auto fluorescence at 460 nm (blue) in HEK293 cells (AID 720678). To be noted: blue autofluorescence 405/460 nm; series mostly up to 91.3 µM. The gist of the method:
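Blue-channel (Ex/Em 405/460 nm) intensity measured in HEK293 cultures after overnight compound exposure at 37C; signal expressed relative to triamterene. Cells plated 2,000 per well in 10% dialyzed FBS medium and allowed 4-5 hr to attach.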

The nature of experiment [8]: qHTS assay to test for compound auto fluorescence at 590 nm (red) in HEK293 cells (AID 720679). The note with it: red autofluorescence 540/590 nm; series mostly up to 91.3 µM. The gist of the method: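 Red-channel autofluorescence (Ex/Em 540/590 nm; Rose Bengal sodium reference) was measured after overnight 37C, 5% CO2 exposure of attached HEK293 cells, 2,000 per well in medium with 10% dialyzed FBS.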

Experiment [9] can be described thus: qHTS assay for small molecule disruptors of the mitochondrial membrane potential (AID 720635). Also: potency is read from the fitted curve at half-maximal effect. The note with it: HepG2 mitochondrial membrane potential, Mito-MPS dye ratio; series mostly up to 83.2 µM. In short, it runs like this:
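HepG2 cells (2,000/well) attached overnight at 37C, then took compound for 1 hr at 37C, 5% CO2. Mito-MPS dye was added for 30 min; fluorescence was read at 490/535 nm (monomers) and 540/590 nm (aggregates).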

Where “and” joins values, the source holds several entries; their conditions need not be identical. Equal entries are not always repeated. Records with an inconclusive call do not appear. Calls of active or inactive are those of the source. Unless noted, calls follow the shape of the dose curve; as a rule, active = well fitted curve in the direction sought with a large enough effect in the repeat runs; inconclusive = weak or mixed curves; inactive = no such curve, though single readings can be large; an effect the other way counts as inactive or inconclusive.

For the compound `CS(=O)(=O)c1ccc(C(=O)C2C(=O)CCCC2=O)c(Cl)c1COCC(F)(F)F`, the outcome in experiment [1], in experiment [5], in experiment [6], in [7] and in experiment [8] was inactive. Also, the Potency result in experiment [2], in [3] and in experiment [4] was “inactive” throughout.

Take `CC(O)CCl` (stereo unspecified): the call in experiment [1], in experiment [5], in [6], in experiment [7] and in [8] was inactive. The Potency entry in [2], in experiment [3] and in [4] was “inactive” throughout.

With `CCN[C@H](C)Cc1cccc(C(F)(F)F)c1`, the result in [1], in experiment [5], in [6], in experiment [7] and in [8] was inactive. Further, the Potency entry in experiment [2], in experiment [3] and in [4] was “inactive” in each case.

Regarding `CCCCCCCC(=O)Cl`, the outcome in experiment [1], in experiment [5], in experiment [6], in experiment [7] and in experiment [8] was inactive. For the same compound, the Potency result in experiment [2], in [3], in experiment [4] and in [9] was “inactive” in each case.

Consider `CC(C)(C)C(=O)C(Cl)Cl`, for which the outcome in experiment [1], in experiment [5], in experiment [6], in experiment [7] and in experiment [8] was inactive. In addition, the Potency entry in [2], in experiment [3], in [4] and in experiment [9] was “inactive” throughout.

`ClCC1CO1` (stereo unspecified): the call in [1], in experiment [5], in experiment [6], in experiment [7] and in experiment [8] was inactive. Also, the Potency entry in experiment [2], in [3], in experiment [4] and in experiment [9] was “inactive” each time.

Regarding `CCCN1CCC[C@@H]2Cc3[nH]ncc3C[C@H]21`, the result in experiment [1], in [5], in [6], in experiment [7] and in [8] was inactive. Also, the Potency entry in experiment [2], in experiment [3] and in [4] was “inactive” each time.

For the compound `CCOC1Oc2ccc(OS(C)(=O)=O)cc2C1(C)C` (stereo unspecified), the call in experiment [1], in [5], in [6], in experiment [7] and in experiment [8] was inactive. The Potency result in experiment [2], in experiment [3], in [4] and in [9] was “inactive” in each case.

For `Oc1ccc(Cc2ccc(O)cc2)cc1`, the result in [1], in experiment [5], in experiment [6], in experiment [7] and in [8] was inactive. Further, the Potency entry in [2], in experiment [3] and in [4] was “inactive” each time. Besides, the Potency in experiment [9] was 54.9 µM (active).

As to `C[C@H]1CCCC(=O)CCC/C=C/c2cc(O)cc(O)c2C(=O)O1`, the result in [1], in experiment [5], in [6], in [7] and in experiment [8] was inactive. In addition, the Potency entry in experiment [2] was “inactive”. Moreover, the Potency is 20.9 µM (active) in experiment [3]; 11.7 µM (active) and 20 µM (active) in experiment [4]; 2.34 µM (active) and 4.47 µM (active) in experiment [9].

Take `CC#Cc1cc(C)nc(Nc2ccccc2)n1`: the compound was classed as inactive in experiment [1], in experiment [5], in experiment [6], in experiment [7] and in experiment [8]. Further, the Potency entry in experiment [2], in experiment [3] and in [4] was “inactive” in each case. In experiment [9], the Potency was 27.3 µM (active).

As for `Cc1ccc2cc(C)ccc2c1`, the result in [1], in experiment [5], in experiment [6], in experiment [7] and in experiment [8] was inactive. Moreover, the Potency entry in [2], in experiment [3] and in experiment [4] was “inactive” each time.

As to `O=S1(=O)OCCO1`, the compound was classed as inactive in experiment [1], in experiment [5], in experiment [6], in experiment [7] and in experiment [8]. In addition, the Potency entry in [2], in [3] and in experiment [4] was “inactive” throughout.
